{"source": "PubChem BioAssay (NCI)", "assay": "NCI Yeast Anticancer Drug Screen. Data for the sgs1 mgt1 strain (AID 161);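 note: 0% = growth of cultures given vehicle only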", "conditions": "S. cerevisiae sgs1 mgt1 strain, active compounds read high", "method": "Growth inhibition of yeast strains with defined genetic alterations is measured as a screen for potential anti-cancer activity. Selected strains with alterations in DNA damage repair or cell cycle control were exposed to compounds and growth inhibition was measured relative to vehicle treated controls. The strain used in this assay is sgs1 mgt1", "key": {"[1]": {"conditions": "at 5.0 µM (retest, dose inferred, filed as 0.5)"}, "[2]": {"conditions": "at 50.0 µM (retest, dose inferred, filed as 5.0)"}}, "note": "About 79,000 compounds went through this panel and 15% of them were active in at least one assay; those are over-represented in the sample as a whole. Values without a mark were called inactive. Active and inactive are the calls of the source. Cut-off read from the data, not from the text of the source: active = growth inhibition above about 70%; inactive = the rest.", "data": [{"smiles": "O=C(O)CCC/C(=N\\Nc1ccccc1)C(=O)O", "values": [{"measurement": "growth inhibition", "setting": "[1]", "result": 6, "unit": "%"}, {"measurement": "growth inhibition", "setting": "[2]", "result": "97% (active)"}, {"measurement": "growth inhibition", "setting": "at 50.0 µM", "result": "98.7% (active)"}]}, {"smiles": "CSc1nc(C)c(C(=O)CCN2CCOCC2)s1", "values": [{"measurement": "growth inhibition", "setting": "[1]", "result": -4, "unit": "%"}, {"measurement": "growth inhibition", "setting": "[2]", "result": "75% (active)"}, {"measurement": "growth inhibition", "setting": "at 50.0 µM", "result": "99.6% (active)"}]}, {"smiles": "CCCCCOCC(=O)OC", "values": [{"measurement": "growth inhibition", "setting": "[1]", "result": -1, "unit": "%"}, {"measurement": "growth inhibition", "setting": "[2]", "result": 5, "unit": "%"}, {"measurement": "growth inhibition", "setting": "at 50.0 µM", "result": -16.2, "unit": "%"}]}, {"smiles": "COc1ccccc1NC(=O)C1=C(C)NC(C)=C(C(=O)Nc2ccccc2OC)C1c1ccc(C2C(C(=O)Nc3ccccc3OC)=C(C)NC(C)=C2C(=O)Nc2ccccc2OC)cc1", "values": [{"measurement": "growth inhibition", "setting": "[1]", "result": 37, "unit": "%"}, {"measurement": "growth inhibition", "setting": "[2]", "result": "92% (active)"}, {"measurement": "growth inhibition", "setting": "at 50.0 µM", "result": "77.5% (active)"}]}, {"smiles": "COC1/C=C\\OC2(C)Oc3c(C)c(O)c4c(c3C2=O)C2=NC(C)(C)N(c3ccccc3)C2=C(NC(=O)/C(C)=C\\C=C\\C(C)C(O)C(C)C(O)C(C)C(OC(C)=O)C1C)C4=O", "note": "(configuration not stated)", "values": [{"measurement": "growth inhibition", "setting": "[1]", "result": -2, "unit": "%"}, {"measurement": "growth inhibition", "setting": "[2]", "result": "85% (active)"}, {"measurement": "growth inhibition", "setting": "at 50.0 µM", "result": "72.8% (active)"}]}, {"smiles": "Cn1c(=S)c2[nH]c(=S)[nH]c2n(C)c1=O", "values": [{"measurement": "growth inhibition", "setting": "[1]", "result": "94% (active)"}, {"measurement": "growth inhibition", "setting": "[2]", "result": "96% (active)"}, {"measurement": "growth inhibition", "setting": "at 50.0 µM", "result": "96.7% (active)"}]}, {"smiles": "CCOC(=O)c1[nH]c(Br)c(-c2ccc(OC)c(OC)c2)c1Br", "values": [{"measurement": "growth inhibition", "setting": "[1]", "result": 1, "unit": "%"}, {"measurement": "growth inhibition", "setting": "[2]", "result": "98% (active)"}, {"measurement": "growth inhibition", "setting": "at 50.0 µM", "result": "97.2% (active)"}]}, {"smiles": "CCOC(=O)c1ccc2c3c([nH]c2c1C)-c1ccccc1CC3", "values": [{"measurement": "growth inhibition", "setting": "[1]", "result": 14, "unit": "%"}, {"measurement": "growth inhibition", "setting": "[2]", "result": "95% (active)"}, {"measurement": "growth inhibition", "setting": "at 50.0 µM", "result": "94.7% (active)"}]}, {"smiles": "CCOC(=O)c1cc(C)ccc1-c1ccc(C)cc1C(=O)OCC", "values": [{"measurement": "growth inhibition", "setting": "[1]", "result": 1, "unit": "%"}, {"measurement": "growth inhibition", "setting": "[2]", "result": 68, "unit": "%"}, {"measurement": "growth inhibition", "setting": "at 50.0 µM", "result": "77% (active)"}]}, {"smiles": "CC(C)CCC(C)(C)c1cc(O)ccc1O", "values": [{"measurement": "growth inhibition", "setting": "[1]", "result": 16, "unit": "%"}, {"measurement": "growth inhibition", "setting": "[2]", "result": "98% (active)"}, {"measurement": "growth inhibition", "setting": "at 50.0 µM", "result": "75.7% (active)"}]}, {"smiles": "CCCCCCCCCCCCCCCCNC(C)c1ccccc1", "note": "(configuration not stated)", "values": [{"measurement": "growth inhibition", "setting": "[1]", "result": 6, "unit": "%"}, {"measurement": "growth inhibition", "setting": "[2]", "result": 4, "unit": "%"}, {"measurement": "growth inhibition", "setting": "at 50.0 µM", "result": "99% (active)"}]}, {"smiles": "OC1CN(C2CCCCC2)CC1C1(O)CCN(C2CCCCC2)C1", "note": "(configuration not stated)", "values": [{"measurement": "growth inhibition", "setting": "[1]", "result": 0, "unit": "%"}, {"measurement": "growth inhibition", "setting": "[2]", "result": 11, "unit": "%"}, {"measurement": "growth inhibition", "setting": "at 50.0 µM", "result": 12.8, "unit": "%"}]}, {"smiles": "CCNc1cc(N)[n+](CC)c2n[nH]c(/N=C/c3cc(Cl)cc(Cl)c3O)c12", "values": [{"measurement": "growth inhibition", "setting": "[1]", "result": 41, "unit": "%"}, {"measurement": "growth inhibition", "setting": "[2]", "result": "98% (active)"}, {"measurement": "growth inhibition", "setting": "at 50.0 µM", "result": "89.8% (active)"}]}, {"smiles": "O=C1c2cccc3cc([N+](=O)[O-])cc(c23)C(=O)N1O", "values": [{"measurement": "growth inhibition", "setting": "[1]", "result": 13, "unit": "%"}, {"measurement": "growth inhibition", "setting": "[2]", "result": 37, "unit": "%"}, {"measurement": "growth inhibition", "setting": "at 50.0 µM", "result": "81.2% (active)"}]}]}
